Source: PubChem
E coli growth-1: blocks Escherichia coli growth | OD600, 23 h; stronger effect = lower value | OD600 absorbance (concentration not given with the values) | hit rate 0.21% among 330,000;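 active = OD600 absorbance below the run mean of sample wells minus 3.6 SD, in any replicate, cut at about 0.56 in these data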
Tat transport: blocks Tat-dependent protein export in E. coli; inhibition, % at 10 µM; E. coli MC4100 TorA-mCherry Tat export, fluorescence; hit rate 0.036% among 340,000;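 active = mean replicate inhibition at least 50% and at least half of replicates individually reaching 50%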;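 also: exported cargo escapes ClpAP degradation while cytoplasmic cargo is degraded and loses fluorescence; 0% = median of neutral control wells and 100% = median of NaSCN control wells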
AddAB inh: less growth of phage-infected E. coli with AddAB; E. coli expressing H. pylori AddAB, absorbance growth; inhibition, % at 11.9 µM; hit rate 0.29% among 330,000; AID 435030; in the data active = inhibition above about 12%;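 also: 0% = vehicle wells of infected cells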
E coli growth-2: bacterial growth inhibition, counter-screen for AddAB inhibitors; E. coli V3065 growth, OD600 absorbance, 18 h; hit rate 0.27% among 330,000; inhibition, % at 11.9 µM;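 active = inhibition above the campaign's mean inhibition across all tested compounds plus 3 SD, cut at about 9.9% in these data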;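 also: uninfected addAB+ strain grown without phage in ampicillin broth; 0% = DMSO wells and 100% = ciprofloxacin 0.95 µg/ml wells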
phage Ecoli inh: E. coli growth loss with phage present; growth absorbance; hit rate 0.26% among 360,000; AID 651602; inhibition, % at 11.9 µM; in the data active = inhibition above about 11%
AddAB confirm: confirmation screen: growth loss of phage-infected E. coli expressing H. pylori AddAB; AID 488942; shares compounds with AddAB inh; inhibition, % at 11.9 µM; E. coli V3065 expressing H. pylori AddAB, T4 phage, OD; T4 phage with gene 2 nonsense mutations; hit rate 64% among 880;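 active = mean inhibition above a set limit taken from the earlier primary screen, cut at about 13% in these data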;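 also: higher means less bacterial growth since AddAB block lets phage replicate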
RecBCD counter: counter-screen: growth loss of RecBCD+ E. coli with mutant T4 phage; shares compounds with AddAB inh; E. coli V66 + mutant T4 phage, OD growth; inhibition, % at 11.9 µM; hit rate 73% among 880; AID 488955;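 active = mean inhibition above the mean of solvent-only control wells plus 3 SD, cut at about 4% in these data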;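 also: optical density read after an 18 h incubation at 37 °C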
bact viab count: counter-screen for AddAB inhibitors: inhibitors of bacterial viability; shares compounds with AddAB inh; absorbance (AddAB counterscreen); inhibition, % at 11.9 µM; hit rate 35% among 880; AID 488956; in the data active = inhibition above about 25%
RecBCD conf: confirmation: growth loss of phage-infected RecBCD+ E. coli (RecBCD inhibitor screen); shares compounds with phage Ecoli inh; E. coli V66 + T4 2- phage, growth OD; inhibition, % at 11.9 µM; hit rate 45% among 890;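 active = mean inhibition over triplicates exceeding the hit threshold derived in the original primary screen, cut at about 11% in these data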
Ecoli viability: counter-screen for RecBCD inhibitors: inhibitors of bacterial viability; hit rate 29% among 890; inhibition, % at 11.9 µM; E. coli viability, absorbance (OD) growth; shares compounds with phage Ecoli inh; in the data active = inhibition above about 20%;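 also: E. coli strain V66 grown with compound alone and no phage infection; 0% = bacteria with DMSO vehicle only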
AddAB phage OD: growth loss of phage-infected AddAB E. coli, RecBCD counter-screen; inhibition, % at 11.9 µM; hit rate 45% among 890; E. coli expressing H. pylori AddAB + T4 phage, OD growth; gene 2 mutant T4, recBCD-deleted host; shares compounds with phage Ecoli inh;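 active = mean inhibition above the solvent-only control wells' mean plus 3 SD, cut at about 22% in these data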;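 also: higher means less bacterial growth from phage killing when AddAB is blocked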
Starred values were filed as active, the others as inactive. A selection: hits, their analogues and other compounds. The true share with any hit is near 0.5%.

How did CCC(=O)NC(c1cccs1)c1ccc2cccnc2c1O (stereo unspecified) do in these assays?
E coli growth-1: 0.636; Tat transport: -0.5; AddAB inh: 21.2*; E coli growth-2: 19.9*; phage Ecoli inh: 18.5*; AddAB confirm: 10.3; RecBCD counter: 16.9*; bact viab count: 5.7; RecBCD conf: 7.2; Ecoli viability: 11.7; AddAB phage OD: 19.2

What do the screens show for `C=CC1=C(C(=O)O)N2C(=O)[C@@H](NC(=O)/C(=N\O)c3csc(N)n3)[C@H]2SC1` (stereo in doubt)?
Tat transport: -0.9; AddAB inh: 98.6*; E coli growth-2: 99.0*; phage Ecoli inh: 99.1*; AddAB confirm: 102.9*; RecBCD counter: 101.3*; bact viab count: 102.7*; RecBCD conf: 104.5*; Ecoli viability: 106.0*; AddAB phage OD: 105.2*

What do the screens show for `CC1NC(=O)c2cc([N+](=O)[O-])cc(I)c2NCCCCC(C(N)=O)NC(=O)C(CC(N)=O)NC1=O` (stereo unspecified)?
E coli growth-1: 0.689

How did CCOC(=O)c1cn(CC)c2cc(N3CCCCC3)c(F)cc2c1=O do in these assays?
E coli growth-1: 0.656; Tat transport: 7.4; AddAB inh: 4.0; E coli growth-2: 1.6; phage Ecoli inh: 1.1

What do the screens show for `O=C(Nc1cccc2ccccc12)c1ccc([N+](=O)[O-])o1`?
E coli growth-1: 0.624; Tat transport: -13.2; AddAB inh: 4.9; E coli growth-2: 7.9; phage Ecoli inh: 3.1

How did Nc1ccc(CCC(=O)N2CCCC2)cc1 do in these assays?
E coli growth-1: 0.711; Tat transport: 1.9; phage Ecoli inh: 1.6

What do the screens show for `CCN1CCN(c2cc3c(cc2F)c(=O)c(C(=O)O)cn3C2CC2)CC1`?
E coli growth-1: 0.064*; Tat transport: 146.4*; AddAB inh: 99.4*; E coli growth-2: 99.7*; phage Ecoli inh: 102.2*; AddAB confirm: 98.7*; RecBCD counter: 99.6*; bact viab count: 99.2*; RecBCD conf: 102.0*; Ecoli viability: 103.8*; AddAB phage OD: 103.0*

How did CC1S/C(=N/N=Cc2cccs2)NC1=O (stereo unspecified) do in these assays?
E coli growth-1: 0.692

Results for C=CCNC(=S)N=c1ccccn1CC ?
E coli growth-1: 0.698

Results for O=C(NNC(=O)c1ccccc1O)c1ccc(Cl)c(S(=O)(=O)N2CCc3ccccc32)c1 ?
E coli growth-1: 0.666; Tat transport: -3.8; AddAB inh: 19.1*; E coli growth-2: 14.1*; phage Ecoli inh: 15.9*; AddAB confirm: 1.4; RecBCD counter: 8.3*; bact viab count: -0.2; RecBCD conf: 4.2; Ecoli viability: 7.2; AddAB phage OD: 8.5

Results for CC(C)(C)c1ccc(OCCCC(=O)NNC(=O)c2ccccc2O)cc1 ?
E coli growth-1: 0.714; Tat transport: 10.8; AddAB inh: 19.9*; E coli growth-2: 14.5*; phage Ecoli inh: 12.7*; AddAB confirm: 6.6; RecBCD counter: 10.2*; bact viab count: 4.3; RecBCD conf: 7.8; Ecoli viability: 7.7; AddAB phage OD: 9.1

How did CN(C)C(=O)/C(=C\c1ccc(-c2cccc([N+](=O)[O-])c2)o1)NC(=O)c1ccccc1 do in these assays?
E coli growth-1: 0.666; Tat transport: 0.2; AddAB inh: 1.1; E coli growth-2: 2.1; phage Ecoli inh: 2.8

Results for CCCC(=O)NC(c1ccc(C(C)C)cc1)c1ccc2cccnc2c1O (stereo unspecified) ?
Tat transport: -0.5; AddAB inh: 25.6*; E coli growth-2: 26.7*; phage Ecoli inh: 20.6*; AddAB confirm: 21.0*; RecBCD counter: 18.6*; bact viab count: 19.5; RecBCD conf: 14.5*; Ecoli viability: 16.9; AddAB phage OD: 21.2
